Assay results from PubChem BioAssay (NCATS).
Where “and” joins values, the source holds several entries; their conditions need not be identical. Equal entries are not always repeated. Records with an inconclusive call do not appear. Calls of active or inactive are those of the source. Unless noted, calls come from the whole dose curve; as a rule, active = well fitted curve in the direction sought with a large enough effect; inconclusive = small, poorly fitted or top-dose-only effect, or another doubt; inactive = no such curve, though single readings can be large; an effect the other way counts as inactive or inconclusive.

Assays:
[1] = molecular target: Cellular tumor antigen p53 (Homo sapiens) (UniProt P04637); test: Primary qHTS for small molecule compounds that upregulate eGFP-tagged delta133p53alpha (in N-terminal) cells. (AID 2060322); details: NCI-H358 eGFP-delta133p53alpha fluorescence, 24 h; activation: hits give high values;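 note: cells pre-induced with doxycycline then dosed without doxycycline; series mostly up to about 56 µM; 0% = DMSO vehicle and 100% = reference activator; nearly all actives have a fitted effect of over 75% in size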
Cellular tumor antigen p53 (Homo sapiens), sequence (P04637 whole entry, looked up): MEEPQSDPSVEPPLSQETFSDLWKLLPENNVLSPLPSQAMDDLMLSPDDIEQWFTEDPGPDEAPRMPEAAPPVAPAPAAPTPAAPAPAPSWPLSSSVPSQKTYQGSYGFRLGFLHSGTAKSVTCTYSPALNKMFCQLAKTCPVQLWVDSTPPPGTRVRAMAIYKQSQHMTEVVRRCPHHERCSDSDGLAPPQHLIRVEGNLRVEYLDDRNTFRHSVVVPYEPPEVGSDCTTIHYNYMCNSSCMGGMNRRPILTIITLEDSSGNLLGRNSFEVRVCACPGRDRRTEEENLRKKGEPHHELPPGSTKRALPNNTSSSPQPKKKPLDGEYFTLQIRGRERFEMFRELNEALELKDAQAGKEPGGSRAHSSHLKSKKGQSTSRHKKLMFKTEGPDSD
Method in brief: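 NCI-H358 cells pre-induced 24 h with 10 ng/ml doxycycline for eGFP-delta133p53alpha, plated dox-free and exposed 24 h at 37C to titrated compounds. Fixed, Hoechst-stained; gated GFP peak intensity by laser scanning cytometry, normalized to DMSO (0%) and 57.5 uM 5-azacytidine (100%).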

[2] = molecular target: Cellular tumor antigen p53 (Homo sapiens) (UniProt P04637); test: Primary qHTS for small molecule compounds that upregulate eGFP-tagged delta133p53alpha (in C-terminal) cells. (AID 2060324);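 note: 0% = DMSO wells and 100% = 57.5 µM 5-azacytidine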
Method in brief: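 Read-out: gated-cell GFP peak intensity (laser scanning cytometer), plate-normalized with DMSO as 0% activity, after 24 h compound exposure at 37C. Cells were C-terminal eGFP-tagged delta133p53alpha NCI-H358, doxycycline-induced (100 ng/ml, 24 h) before plating.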

[3] = molecular target: Aldehyde dehydrogenase, mitochondrial (Homo sapiens) (UniProt P05091); test: qHTS for Inhibitors of the Aldehyde Dehydrogenase Family (ALDH2) Validation screens (AID 2061302; active = well fitted inhibition curve with a large enough effect; title and protocol of this record describe different tests;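 note: plate controls were DMSO vehicle for no effect and maximal DPI positive control response for full effect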)
[4] = BET inhibitor-based combinations targeting novel dependencies in MECOM-rearranged (r) AML: SET-2 cell line (AID 2202231); details: SET-2 AML cells viability, CellTiter-Glo luminescence, 48 h; viability: hits give low values, series mostly up to about 46 µM;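 note: plate controls were DMSO treated cells for no effect and wells without cells for full effect; nearly all actives have a fitted effect of over 35% in size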
Method in brief: (§1)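 Cells were plated at 500 per well and exposed to an 11-point dose series of each drug for 48 hr. Viability was measured by CellTiter-Glo luminescence, normalized to DMSO and empty-well controls, and summarized as AUC and per-cell-line Z-AUC.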

[5] = BET inhibitor-based combinations targeting novel dependencies in MECOM-rearranged (r) AML: OCI-AML3 cell line (AID 2202232); details: Potency: OCI-AML3 viability; note: nearly all actives have a fitted effect of over 35% in size; note: potency is the fitted concentration of half-maximal effect
Method in brief: as §1

[6] = BET inhibitor-based combinations targeting novel dependencies in MECOM-rearranged (r) AML: MV-4-11 cell line (AID 2202233); note: nearly all actives have a fitted effect of over 45% in size; note: potency is the fitted concentration of half-maximal effect
Method in brief: (§2)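 Activity is given as area under the curve and as Z-AUC, mean-centred within each cell line. It comes from 11-point dose curves normalized to DMSO and empty wells. CellTiter-Glo luminescence was read after 48 hr drug exposure of 500 cells/well.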

[7] = BET inhibitor-based combinations targeting novel dependencies in MECOM-rearranged (r) AML: HNT-34 cell line (AID 2202234); note: nearly all actives have a fitted effect of over 35% in size; note: potency is the fitted concentration of half-maximal effect
Method in brief: as §2

[8] = BET inhibitor-based combinations targeting novel dependencies in MECOM-rearranged (r) AML: UCSD-AML1 cell line (AID 2202235); note: nearly all actives have a fitted effect of over 40% in size; note: potency is the fitted concentration of half-maximal effect
Method in brief: as §2

[9] = BET inhibitor-based combinations targeting novel dependencies in MECOM-rearranged (r) AML: AML-194 cell line (AID 2202237; note: nearly all actives have a fitted effect of over 40% in size; note: potency is the fitted concentration of half-maximal effect)
Method in brief: as §1

[10] = molecular target: Aldehyde dehydrogenase, mitochondrial (Homo sapiens) (UniProt P05091); test: qHTS for Inhibitors of the Aldehyde Dehydrogenase Family (ALDH2) Confirmatory screens (AID 2061303; active = well fitted inhibition curve with a large enough effect; title and protocol of this record describe different tests; note: % is set by controls: 0 for no effect and ±100 for the full control effect; nearly all actives have a fitted effect of over 45% in size)
[11] = qHTS for Inhibitors of the Aldehyde Dehydrogenase Family (ALDH1A2, ALDH1A3, ALDH2, ALDH3A1) (AID 2061307); note: % is set by controls: 0 for no effect and ±100 for the full control effect; nearly all actives have a fitted effect of over 50% in size
[12] = molecular target: Retinaldehyde dehydrogenase 3 (Homo sapiens) (UniProt P47895); test: qHTS for Inhibitors of the Aldehyde Dehydrogenase Family (ALDH1A3) Confirmatory screens (AID 2061311); note: nearly all actives have a fitted effect of over 60% in size; note: potency is the fitted concentration of half-maximal effect
[13] = molecular target: Retinal dehydrogenase 2 (Homo sapiens) (UniProt O94788); test: qHTS for Inhibitors of the Aldehyde Dehydrogenase Family (ALDH1A2) Confirmation screens (AID 2061314); note: nearly all actives have a fitted effect of over 65% in size
[14] = molecular target: Aldehyde dehydrogenase 1A1 (Homo sapiens) (UniProt P00352); test: qHTS for Inhibitors of the Aldehyde Dehydrogenase Family (ALDH1A1) Confirmatory screens (AID 2061316); note: nearly all actives have a fitted effect of over 65% in size; note: potency is the fitted concentration of half-maximal effect
[15] = BET inhibitor-based combinations targeting novel dependencies in MECOM-rearranged (r) AML: AML-191 cell line (AID 2202236; note: nearly all actives have a fitted effect of over 35% in size; note: potency is the fitted concentration of half-maximal effect)
Method in brief: as §1

[16] = molecular target: Retinaldehyde dehydrogenase 3 (Homo sapiens) (UniProt P47895); test: qHTS for Inhibitors of the Aldehyde Dehydrogenase Family (ALDH1A3) Validation screen (AID 2061312); note: % is set by controls: 0 for no effect and ±100 for the full control effect; nearly all actives have a fitted effect of over 45% in size
[17] = molecular target: Aldehyde dehydrogenase, mitochondrial (Homo sapiens) (UniProt P05091); test: qHTS for Inhibitors of the Aldehyde Dehydrogenase Family (ALDH2) Primary screen (AID 2061308);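 note: plate controls were vehicle for no effect and reference inhibitor for full effect; nearly all actives have a fitted effect of over 55% in size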
[18] = molecular target: Retinaldehyde dehydrogenase 3 (Homo sapiens) (UniProt P47895); test: qHTS for Inhibitors of the Aldehyde Dehydrogenase Family (ALDH1A3) Primary screen (AID 2061315);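 note: plate controls were DMSO vehicle for no effect and reference inhibitor for full effect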

Oc1ccc(C2CNCCc3c2cc(O)c(O)c3Cl)cc1 (configuration not stated)
inactive: activation [1] -18.2% and -20.9% and -11.7% | Potency [2] | Potency [3] | viability [4] 108% | Potency [5] | Potency [6] | Potency [7] | Potency [8] | Potency [9]

C[N+](C)(C)CCOC(=O)CCC(=O)OCC[N+](C)(C)C
inactive: activation [1] -8.47% | Potency [2] | Potency [10] | Potency [11] | Potency [12] | Potency [13] | Potency [14]

O=Nc1c(-c2c(O)[nH]c3cc(Br)ccc23)[nH]c2ccccc12
inactive: activation [1] 17.1% and -39.3% | Potency [2] | Potency [3]
active: Potency [5] 11.8 µM | Potency [6] 0.263 µM | Potency [7] 2.63 µM | Potency [8] 13.2 µM | Potency [15] 14.8 µM | Potency [9] 14.8 µM

Cc1ccc2c(c1)C(N1CCN(C)CC1)=Nc1cccnc1N2
active: Potency [14] 12.7 µM
inactive: activation [1] 13.7% | Potency [2] | Potency [3]

CC(C)(C)C(=O)Oc1ccc(S(=O)(=O)Nc2ccccc2C(=O)NCC(=O)O)cc1
inactive: activation [1] -5.86% and -2.63% and -11.2% | Potency [2] | Potency [3] | viability [4] 111% | Potency [5] | Potency [6] | Potency [7] | Potency [8] | Potency [15] | Potency [9]

C[C@@H](N)C1CCC(C(=O)Nc2ccncc2)CC1 (some centres not stated)
inactive: activation [1] -43.5% and -9.78% | Potency [2] | Potency [3] | viability [4] 110% | Potency [5] | Potency [7] | Potency [8] | Potency [15] | Potency [9]

Nc1nc(OCc2ccccc2)c2[nH]cnc2n1
inactive: activation [1] 4.06% | Potency [2] | Potency [3] | Potency [16] | Potency [9]

COc1ccccc1N1CCN(CCN2C(=O)CC3(CCCC3)CC2=O)CC1
inactive: activation [1] 3.57% and -22.5% | Potency [2] | Potency [10] | Potency [11] | Potency [17] | Potency [12] | Potency [13] | Potency [18]

COc1ccccc1OCC(O)CN1CCN(CC(=O)Nc2c(C)cccc2C)CC1 (configuration not stated)
inactive: activation [1] -19.2% and 6.83% and -14.1% | Potency [2] | Potency [3] | viability [4] 110% | Potency [6] | Potency [7] | Potency [15] | Potency [9]

Cc1cccc(-c2[nH]c(C(C)(C)C)nc2-c2ccc3nccnc3c2)n1
inactive: activation [1] -6.37% and 25.5% | Potency [2] | Potency [3] | Potency [16] | Potency [5] | Potency [8]

Cc1cccc(C)c1OCC(N)C(C)C (configuration not stated)
inactive: activation [1] -8.7% | Potency [2] | Potency [10] | Potency [11] | Potency [13]

C[C@]12CC[C@@H]3c4ccc(O)cc4CC[C@H]3[C@@H]1CC[C@@H]2O
inactive: activation [1] 63.8% | Potency [2] | Potency [3] | Potency [16]
active: Potency [7] 20.9 µM | Potency [8] 14.8 µM | Potency [15] 16.6 µM | Potency [9] 23.5 µM

CC#C[C@]1(O)CC[C@H]2[C@@H]3CCC4=CC(=O)CCC4=C3[C@@H](c3ccc(N(C)C)cc3)C[C@@]21C
inactive: activation [1] 7.02% | Potency [2] | Potency [3] | Potency [16]
active: Potency [6] 23.5 µM | Potency [9] 18.6 µM

Cc1nc(N=Nc2cc(S(=O)(=O)O)c3cc([N+](=O)[O-])cc(S(=O)(=O)O)c3c2)c(COP(=O)(O)O)c(C=O)c1O
active: Potency [12] 22.5 µM
inactive: activation [1] -72.9% | Potency [2] | Potency [10] | Potency [11] | Potency [16] | Potency [13] | Potency [14]

CC(=O)Oc1ccccc1C(=O)O
inactive: activation [1] 23.2% and 81.8% and -5.87% | Potency [2] | Potency [3] | Potency [16] | Potency [6] | Potency [7] | Potency [15] | Potency [9]

Cc1cc(C(C)(C)C)cc(C)c1CC1=NCCN1
active: Potency [6] 18.6 µM
inactive: activation [1] 4.18% and 6.06% and -36% | Potency [2] | Potency [3] | Potency [16] | Potency [9]

C[C@H]1O[C@@H](n2cc(F)c(=O)[nH]c2=O)[C@H](O)[C@@H]1O
inactive: activation [1] 2.35% | Potency [2] | Potency [3] | Potency [16]
active: Potency [6] 13.2 µM

Oc1ccccc1O
active: Potency [14] 11.3 µM
inactive: activation [1] -3.18% | Potency [2] | Potency [3] | Potency [13]

O=C(c1cc(O)c(O)c([N+](=O)[O-])c1)c1ccccc1F
inactive: activation [1] -61.3% | Potency [2] | Potency [10] | Potency [13]
active: Potency [12] 3.18 µM | Potency [14] 12.7 µM
